# Source: PubChem BioAssay
# Inconclusive results are not listed. Activity calls are given as the source filed them. Cut-off read from the data, not from the text of the source, unless noted: active = inhibition above about 80%; inactive = the rest.
# Columns and labels:
# [1] = viability loss in pontine glioma line – cell-based, SU-DIPG-XVII, MIPE5.0, CellTiter-Glo, qHTS, dose response (AID 1347060; cut-off not given, nearly all actives have AC50 up to about 26 µM); conditions: CellTiter-Glo ATP luminescence
# [2] = viability loss in pontine glioma line – cell-based, SU-DIPG-XIII, MIPE5.0, CellTiter-Glo, qHTS, dose response (AID 1347064; cut-off not given, nearly all actives have AC50 up to about 23 µM); conditions: CellTiter-Glo ATP luminescence
# [3] = JHH-DIPG-1 glioma cell viability, MIPE5.0 library, CellTiter-Glo luminescence, qHTS (AID 1347067; cut-off not given, nearly all actives have AC50 up to about 26 µM;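 note: cells exposed to compound for 48 hours before readout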); conditions: JHH-DIPG-1 glioma viability, CellTiter-Glo ATP luminescence
# [4] = growth inhibition of DIPG cells – cell-based, MIPE5.0 library, qHTS (AID 1347068; cut-off not given, nearly all actives have IC50 up to about 30 µM); conditions: SU-DIPG-XXV viability
# [5] = growth inhibition, single agent or in combination, cell-based, chromothripsis tumors, cisplatin or BGB combos (AID 1671449); conditions: LFS_MB_P medulloblastoma cells;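 note: cells exposed for 96 hours; 0% = vehicle DMSO and 100% = killing by high DMSO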
# [6] = growth inhibition, single agent and combos, cell-based, chromothripsis tumors, cisplatin or BGB combos (AID 1671450); conditions: HDN33 neuroblastoma cells, stronger effect = higher value;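 note: cells exposed to compound for four days; 0% = vehicle DMSO and 100% = cell killing by high DMSO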
# [7] = growth inhibition, single agents and combos, ICB984, cell-based, cisplatin or BGB combos, synergistic combos for chromothripsis tumors (AID 1671451; call rule not given here;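 note: cells exposed for 96 hours before readout; 0% = vehicle DMSO and 100% = killing by high DMSO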); conditions: ICB984 medulloblastoma cells, drug combinations, stronger effect = higher value
# [8] = growth inhibition, single agents and combos, LFS_MB_1R, cell-based, cisplatin or BGB combos, synergistic combos for chromothripsis tumors (AID 1671452); conditions: LFS_MB_1R medulloblastoma cells, stronger effect = higher value;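 note: cells exposed for 96 hours before readout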
# [9] = growth inhibition, single agents and combos, HTB85, cell-based, BGB or cisplatin IC20 combos, synergistic combos for chromothripsis tumors (AID 1671453); conditions: HTB85 osteosarcoma cells, drug combinations, stronger effect = higher value;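 note: cells exposed for 96 hours before readout; 0% = vehicle DMSO and 100% = high DMSO killing control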
# [10] = growth inhibition, single agents and combos, CRL2098, cell-based, BGB or cisplatin IC20 combos, synergistic combos for chromothripsis tumors (AID 1671454); conditions: CRL2098 osteosarcoma cells, drug combinations, stronger effect = higher value;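 note: cells exposed for 96 h before readout; 0% = vehicle DMSO and 100% = killing by high DMSO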
# [11] = growth inhibition, single agents and combos, HD-MB03, cell-based, BGB or cisplatin IC20 combos, synergistic combos for chromothripsis tumors (AID 1671455; in the data active = inhibition above about 83%;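 note: 0% = vehicle DMSO and 100% = high DMSO as cytotoxic control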); conditions: HD-MB03 medulloblastoma cells, stronger effect = higher value
# [12] = growth inhibition, single agents and combos, UWB1.289, cell-based, BGB or cisplatin combos, synergistic combos for chromothripsis tumors (AID 1671456); conditions: UWB1.289 ovarian carcinoma cells, stronger effect = higher value;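 note: cells exposed to compound for four days; 0% = vehicle DMSO and 100% = killing by high DMSO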
# [13] = growth inhibition, single agents and combos, LFS_MB_2R, cell-based, cisplatin combos, synergistic combos for chromothripsis tumors (AID 1671457); conditions: LFS_MB_2R medulloblastoma cells, stronger effect = higher value;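 note: cells exposed to compound for four days before readout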
# [14] = growth inhibition, MDA-MB-436, cell-based, BGB or cisplatin combos, synergistic combos for chromothripsis tumors (AID 1671458; call rule not given here;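 note: cells exposed for 96 hours; 0% = vehicle DMSO and 100% = killing by high DMSO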); conditions: MDA-MB-436 breast carcinoma growth inhibition, drug combinations, stronger effect = higher value
# [15] = UWB1.289_BRCA1 ovarian cancer growth, cell-based, BGB or cisplatin combinations (AID 1671459); conditions: UWB1.289 BRCA1 ovarian carcinoma, drug combinations, stronger effect = higher value
# [16] = drug combination toxicity in non-malignant astrocytes – cell-based, BGB or cisplatin IC20 combos, cytotoxicity control for chromothriptic childhood tumor combination screen (AID 1671460); conditions: Human astrocytes, viability inhibition, drug combinations, at 0.5 µM, stronger effect = higher value;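 note: cells exposed to compounds for 96 hours before viability readout; 0% = vehicle and 100% = killing control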
# [17] = BT084 cell growth, single and combined drugs, ICGC_MB145, cisplatin and BGB IC40 combos (AID 1671461); conditions: BT084 medulloblastoma cells, drug combinations, stronger effect = higher value;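 note: cells exposed to drugs for 96 hours; 0% = vehicle DMSO and 100% = high DMSO full killing control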
# [18] = RCMB18 cell growth, single agent and combined, cisplatin and BGB IC40 combos (AID 1671462); conditions: RCMB18 medulloblastoma cells, stronger effect = higher value;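 note: cells exposed to compound for four days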
# [19] = CRL1545 cell growth, single agent and combined, cisplatin and BGB IC20 combos (AID 1671464); conditions: CRL1545 osteosarcoma cells, stronger effect = higher value;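 note: cells exposed to compound for 96 hours before readout; 0% = vehicle DMSO and 100% = high DMSO killing control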
# [20] = measured here: combination with BGB IC40, at 0.05 µM
# [21] = measured here: with BGB IC20 combination, at 0.5 µM
# [22] = measured here: with cisplatin IC20 combination, at 0.5 µM
# [23] = measured here: combination with cisplatin, at 0.5 µM
# [24] = measured here: combination with cisplatin, at 5 µM
smiles,measurement,setting,value
NC(=O)c1nc(F)c[nH]c1=O,outcome,[1],inactive
same,outcome,[2],inactive
same,outcome,[3],inactive
same,outcome,[4],inactive
same,inhibition,"[5]; at 0.5 µM, stronger effect = higher value",-5.96% (inactive)
same,inhibition,"[5]; measured here: combination with BGB IC20, at 0.005 µM",-6.89%
same,inhibition,"[5]; measured here: combination with BGB IC40, at 0.005 µM",86.3%
same,inhibition,[5]; [20],2.5%
same,inhibition,"[5]; measured here: combination with cisplatin, at 0.5 µM, stronger effect = higher value",-12.3%
same,inhibition,"[5]; measured here: combination with cisplatin, at 5 µM, stronger effect = higher value",-15%
same,inhibition,"[6]; BGB combo, at 5 µM",-13.7%
same,inhibition,[6]; at 0.5 µM,0.69% (inactive)
same,inhibition,"[6]; cisplatin combo, at 5 µM",-13.9%
same,inhibition,[6]; [21],-3.64%
same,inhibition,[6]; [22],-5.09%
same,inhibition,"[6]; single agent, at 5 µM",9.18%
same,inhibition,"[7]; BGB IC20 combo, at 0.005 µM",-3.29%
same,inhibition,"[7]; BGB IC40 combo, at 0.005 µM",-2.11%
same,inhibition,"[7]; BGB IC40 combo, at 0.05 µM",0.125%
same,inhibition,[7]; at 0.5 µM,0.29% (inactive)
same,inhibition,"[7]; cisplatin combo, at 0.05 µM",-4.93%
same,inhibition,"[7]; cisplatin combo, at 0.5 µM",4.34%
same,inhibition,"[7]; cisplatin combo, at 5 µM",4.92%
same,inhibition,"[7]; measured here: 5 uM single agent, at 5 µM",-8.47%
same,inhibition,[8]; at 0.5 µM,1.01% (inactive)
same,inhibition,[8]; [20],2.61%
same,inhibition,[8]; [23],-16.3%
same,inhibition,[8]; [24],16.6%
same,inhibition,[9]; at 0.5 µM,1.18% (inactive)
same,inhibition,"[9]; measured here: with BGB IC20, at 0.5 µM",-2.45%
same,inhibition,"[9]; measured here: with BGB IC20, at 5 µM",5.78%
same,inhibition,"[9]; measured here: with cisplatin IC20, at 0.5 µM",-2.57%
same,inhibition,"[9]; measured here: with cisplatin IC20, at 5 µM",4.67%
same,inhibition,"[9]; single agent, at 5 µM",17.5%
same,inhibition,[10]; at 0.5 µM,-7.02% (inactive)
same,inhibition,"[10]; measured here: combination with BGB at IC20, at 0.5 µM",-19%
same,inhibition,"[10]; measured here: combination with cisplatin at IC20, at 0.5 µM",9.34%
same,inhibition,[11]; at 0.5 µM,0.58% (inactive)
same,inhibition,"[11]; measured here: combo with BGB at IC20, at 0.5 µM",5.69%
same,inhibition,"[11]; measured here: combo with cisplatin at IC20, at 0.5 µM",-1.93%
same,inhibition,[12]; at 0.5 µM,4.26% (inactive)
same,inhibition,"[12]; measured here: inhibition with BGB combination, at 0.05 µM",6.54%
same,inhibition,"[12]; measured here: inhibition with cisplatin combination, at 0.05 µM",-1.23%
same,inhibition,[13]; at 0.5 µM,1.33% (inactive)
same,inhibition,[13]; [23],5.37%
same,inhibition,[13]; [24],9.87%
same,inhibition,[14]; at 0.5 µM,-2.87% (inactive)
same,inhibition,"[14]; measured here: BGB combination, at 0.5 µM",-1.29%
same,inhibition,"[14]; measured here: BGB combination, at 5 µM",-9.17%
same,inhibition,"[14]; measured here: cisplatin combination, at 0.5 µM",-10.9%
same,inhibition,"[14]; measured here: cisplatin combination, at 5 µM",-5.06%
same,inhibition,"[15]; BGB combination, concentration series, at 5 µM",-6.18%
same,inhibition,[15]; at 0.5 µM,1.49% (inactive)
same,inhibition,"[15]; cisplatin combination, concentration series, at 5 µM",2.48%
same,inhibition,[16],-3.48% (inactive)
same,inhibition,[16]; measured here: combo with BGB IC20,-7.39%
same,inhibition,[16]; measured here: combo with cisplatin IC20,-5.76%
same,inhibition,[17]; at 0.5 µM,-1.11% (inactive)
same,inhibition,"[17]; cisplatin combination, at 0.5 µM",6.95%
same,inhibition,"[17]; cisplatin combination, at 5 µM",-101%
same,inhibition,"[17]; measured here: BGB IC40 combination 0.05 uM, at 0.05 µM",-16.8%
same,inhibition,"[17]; single agent, at 5 µM",4.66%
same,inhibition,[18]; at 0.5 µM,-6.23% (inactive)
same,inhibition,"[18]; cisplatin combo, at 5 µM",8.94%
same,inhibition,"[18]; measured here: BGB IC40 combination, at 0.05 µM",-10.5%
same,inhibition,[18]; [23],-26.7%
same,inhibition,"[18]; single agent, at 5 µM",14.2%
same,inhibition,[19]; at 0.5 µM,13.8% (inactive)
same,inhibition,[19]; [21],6.76%
same,inhibition,[19]; [22],16%
same,inhibition,"[19]; single agent, at 0.05 µM",-15.2%
same,inhibition,"[19]; single agent, at 5 µM",-29.6%
